Results filed as inconclusive are left out. Entries that show only a call come without a potency. Values without a mark were called inactive. Calls of active or inactive are those of the source. Calls come from the whole dose curve.
Test: p53 small molecule agonists, cell-based qHTS assay with rat liver microsomes: qHTS cell viability counter screen (AID 1963580); note: nearly all actives have a fitted effect of over 45% in size
Details: p53RE-bla HCT-116 + rat microsomes, ATP viability, 16 h; series mostly up to 66 µM; activity change, negative = cytotoxicity: at the top concentration
Text: National Center for Advancing Translational Sciences [NCATS]
Division of Preclinical Innovation [DPI]
U.S. Environmental Protection Agency [EPA]
National Institutes of Environmental Health Sciences [NIEHS]
National Toxicology Program [NTP]
U.S. Food and Drug Administration [FDA]
p53, a tumor suppressor protein, is activated following cellular insult, including DNA damage and other cellular stresses. The activation of p53 regulates cell fate by inducing DNA repair, cell cycle arrest, apoptosis, or cellular senescence. The activation of p53, therefore, is a good indicator of DNA damage and other cellular stresses. The CellSensor p53RE-bla HCT-116 cell line contains a stably integrated beta-lactamase reporter gene under control of the p53 response elements. The activation of the reporter gene under culture conditions can be detected by fluorescence intensity. This cell line was used to screen the Tox21 10K compound library in the condition of presence of rat liver microsomes and to identify agonists that activate the p53 signaling pathway after in vitro metabolic activation (Ooka et al., Archive of Toxicology 96:1975-1987, 2022). The cytotoxicity of the Tox21 compound library against the p53 RE-bla HCT-116 cell line was tested in parallel by measuring the intra cellular ATP content in the same wells.
Tox21 Assay Protocol Summary:
The p53RE-bla cells were dispensed at 4,000cells/3ul/well in 1536-well black-clear bottom plates. After the assay plates were incubated at 37 C, 5% CO2 incubator for 5 hours, 23 nL of compounds dissolved in DMSO, positive controls or DMSO only was transferred to the assay plate. Following compound addition, 3 uL of rat liver microsomes (Molecular Toxicology, Boone, NC) at final concentration of 0.5 mg/mL and 1uL of B-Nicotinamide adenine dinucleotide 2'-phosphate (NADPH) at final concentration of 0.5 mg/mL were transferred to the assay plate. The plates were incubated at 37 C for 16 hours. 1 uL of LiveBLAzer detection mixture was added to each well and the plates were incubated at room temperature in the dark for 2 h. Fluorescence intensity at 460 and 530 nm emission and 405 nm excitation were measured by an Envision plate reader. For cell viability readout that measures cytotoxicity, 4 ul/well of CellTiter-Glo reagent was added into the assay plates using a Flying Reagent Dispenser. After 30 min incubation at room temperature, the luminescence intensity in the plates was measured using a ViewLux plate reader.
For OC(CCl)CCl, the Potency was “inactive”.
In the case of CC(C)(C)c1cccc(C(C)(C)C)c1O, the Potency is reported as “inactive”.
With CC(=O)[C@@]1(O)CC[C@H]2[C@@H]3C[C@H](C)C4=CC(=O)C=C[C@]4(C)[C@@]3(F)[C@@H](O)C[C@@]21C the Potency was “inactive”.
In the case of NC(=O)c1cnccn1, the Potency is reported as “inactive”.
For CC(O)C(=O)O (stereo not given), the Potency was “inactive”.
In the case of C=C1C2CCC(C2)C1(C)C (stereo not given), the Potency is reported as “inactive”.
In the case of CNC[C@H](O)c1cccc(O)c1, the Potency is reported as “inactive”.
In the case of O=NO, the Potency is reported as “inactive”.
For O=C(OCCOCCOC(=O)c1ccccc1)c1ccccc1, the Potency was “inactive”.
For C[Si]1(C)O[Si](C)(C)O[Si](C)(C)O[Si](C)(C)O1, the Potency was “inactive”.
With CCCCCCCCCCCCCCCCCC(=O)OCC(O)CO (stereo not given) the Potency was “inactive”.
For Clc1cc(Cl)c(Cl)cc1Cl, the Potency was “inactive”.
In the case of CN1C(C(=O)Nc2ccccn2)=C(O)c2ccccc2S1(=O)=O, the Potency is reported as “inactive”.
For CCc1ccc(CCOc2ccc(CC3SC(=O)NC3=O)cc2)nc1 (stereo not given), the Potency was “inactive”.
For COCCc1ccc(OCC(O)CNC(C)C)cc1 (stereo not given), the Potency was “inactive”.
For CC(O)CN(CCN(CC(C)O)CC(C)O)CC(C)O (stereo not given), the Potency was “inactive”.
In the case of CCCCCCCC=O, the Potency is reported as “inactive”.
In the case of COCN(COC)c1nc(N(COC)COC)nc(N(COC)COC)n1, the Potency is reported as “inactive”.
With COC(=O)c1cccc(C(=O)OC)c1 the Potency was “inactive”.
For Cc1ccc(S(=O)(=O)O)cc1, the Potency was “inactive”.
For COCC(C)O (stereo not given), the Potency was “inactive”.
In the case of O=Cc1ccc(CO)o1, the Potency is reported as “inactive”.
In the case of O=C(O)CCC(=O)O, the Potency is reported as “inactive”.
For O=C1NC(=O)C(c2ccccc2)(c2ccccc2)N1, the Potency was “inactive”.
For CC1(C)S[C@@H]2[C@H](NC(=O)COc3ccccc3)C(=O)N2[C@H]1C(=O)O, the Potency was “inactive”.
In the case of CN(C)C, the Potency is reported as “inactive”.
In the case of CCc1cccc(CC)c1N, the Potency is reported as “inactive”.
For CCCCCC1=CCCC1=O, the Potency was “inactive”.
For CC(=O)C(C)C, the Potency was “inactive”.
In the case of COc1ccc(NC(C)=O)cc1N, the Potency is reported as “inactive”.
With CC(C)(CO)CO the Potency was “inactive”.
With Nc1nc(=S)c2[nH]cnc2[nH]1 the Potency was “inactive”.
In the case of CCC[C@H](N[C@@H](C)C(=O)N1[C@H](C(=O)O)C[C@@H]2CCCC[C@@H]21)C(=O)OCC, the Potency is reported as “inactive”.
With c1ccncc1 the Potency was “inactive”.
In the case of CCCCCCOCCO, the “activity change, negative = cytotoxicity” value is reported as 1.5%.
In the case of Nc1ccc(S(=O)(=O)Nc2cnc3ccccc3n2)cc1, the Potency is reported as “inactive”.
For CN(C)Cc1cc(CN(C)C)c(O)c(CN(C)C)c1, the Potency was “inactive”.
With c1ccc2c(c1)ccc1cc3c(ccc4ccccc43)cc12 the Potency was “inactive”.
For CCCCOCCOCCO, the Potency was “inactive”.
In the case of CS(=O)(=O)c1ccc([C@@H](O)[C@@H](CO)NC(=O)C(Cl)Cl)cc1, the Potency is reported as “inactive”.

Reference: PubChem BioAssay (Tox21)
